For the assay, the system named is primary human hepatic stellate cells (donor 1). Nature of the assay: scaled lipid accumulation score (0 = DMSO-like, 1 = nortriptyline-like); higher = stronger HSC inactivation (lipid re-accumulation), active = hit call of the paper. To be noted: 48 h.
Where [1] appears, read: library stock concentration: 1 mM.
The mark [2] stands for this setting: library stock concentration: 3.33 mM.
Setting [3] is: library stock concentration: 10 mM.
The mark [4] stands for this setting: library stock concentration: 5.1 mM.

This is an account of results in the supplement of paper PMC9135407.

Values joined by “and” are separate entries in the source; they are usually repeats but may differ in a detail not shown here. Identical values can stand only once. Counter-ions that a name gives are not always drawn. In all, about 5,800 compounds went through this assay and about 620 (11%) showed activity. What follows is part of a selection rich in actives, with near analogues and random picks from the rest. Values without a mark were called inactive.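 The calls were made as follows: active = score above a cut-off or among the top three wells of a plate; in these data no inactive exceeds 0.85.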

Regarding `CCCCCCCC/C=C\CCCCCCCC(=O)OC[C@@H](COP(O)(O)=S)OC`, the “scaled lipid accumulation score” value under setting [1] was 0.084.
For the molecule `NC(=NN=Cc1ccc(-c2cccc([N+](=O)[O-])c2)o1)N[N+](=O)[O-]` [ERK Inhibitor III], the “scaled lipid accumulation score” value under setting [2] is at most 0.
Consider `Cn1c2c(c3ccccc31)CCNCC2`, for which the “scaled lipid accumulation score” value under setting [3] was 0.326.
For the molecule `COc1cccc(C2(O)CCCCC2CN(C)C)c1` (configuration not stated) [Tramadol hydrochloride], the “scaled lipid accumulation score” value (library stock concentration: 6.7 mM) was at most 0.
On to `COc1cccc(C2(O)CCCCC2CN(C)C)c1` (configuration not stated) [Tramadol], for which the “scaled lipid accumulation score” value under setting [3] is 0.009.
For `COc1cccc(C2(O)CCCCC2CN(C)C)c1` (configuration not stated) [Tramadol HCl], the “scaled lipid accumulation score” value (library stock concentration: 7.6 mM) was at most 0.
`COc1ccc(CCN)cc1OC` [Homoveratrylamine]: the “scaled lipid accumulation score” value under setting [3] is 0.046.
Take `C=CCN1C[C@H](C(=O)N(CCCN(C)C)C(=O)NCC)C[C@@H]2c3cccc4[nH]cc(c34)C[C@H]21` [Cabergoline]: where the note is “library stock concentration: 4.4 mM”, the “scaled lipid accumulation score” value was 0.368.
As for `CCN1C[C@]2(COC)CC[C@H](O)[C@@]34C5C[C@@H]6[C@@H](OC)C[C@](O)(C(CC23)C14)C5[C@H]6OC(C)=O` (some centres not stated) [Condelphine], the “scaled lipid accumulation score” value is at most 0.
In the case of `COc1cc2c(c(OC)c1OC)-c1ccc(O)c(=O)cc1[C@@H](N)CC2` [Trimethylcolchicinic acid], the “scaled lipid accumulation score” value was 0.074.
Turning to `O=C(NC(COc1ccc2[nH]c(=O)[nH]c2c1)c1ccccc1)c1cccn(Cc2ccc(F)c(F)c2)c1=O` (configuration not stated), the “scaled lipid accumulation score” value runs as follows: (library stock concentration: 80 uM) at most 0; (library stock concentration: 400 uM) at most 0; (library stock concentration: 2 mM) at most 0; under setting [3], at most 0.
Consider `COc1cc([C@@H]2c3cc4c(cc3[C@H](O)[C@H]3COC(=O)[C@H]23)OCO4)cc(OC)c1OC` [Podophyllotoxin], for which the “scaled lipid accumulation score” value was at most 0. For the same molecule, the “scaled lipid accumulation score” value under setting [3] is 0.288.
On to `COc1cc([C@@H]2c3cc4c(cc3[C@H](O)[C@H]3COC(=O)[C@H]23)OCO4)cc(OC)c1OC` [Podofilox], for which the “scaled lipid accumulation score” value was 0.201 (library stock concentration: 4.8 mM) and 0.419 under setting [3].
On to `C/C=C(\C)C(=O)N[C@@H](c1ccccc1)[C@@H](O)C(=O)O[C@H]1C[C@@]2(O)[C@@H](OC(=O)c3ccccc3)[C@@H]3[C@]4(OC(C)=O)CO[C@@H]4C[C@H](O)[C@@]3(C)C(=O)[C@H](OC(C)=O)C(=C1C)C2(C)C` [Cephalomannine], for which the “scaled lipid accumulation score” value reads like this: under setting [2], at most 0; under setting [3], at most 0.
For the molecule `O=C(CCCN1CCC2(CC1)C(=O)N(Cc1cccc(F)c1)CN2c1ccccc1)c1ccc(F)cc1.O=C(O)/C=C\C(=O)O` [3'-Fluorobenzylspiperone maleate], the “scaled lipid accumulation score” value under setting [3] is 0.967 (active).
In the case of `O=C(CCCN1CCC2(CC1)C(=O)NCN2c1ccccc1)c1ccc(F)cc1` [Spiperone] [listing 1 of 2 here], the “scaled lipid accumulation score” value under setting [4] is 0.939 (active).
For `O=C(CCCN1CCC2(CC1)C(=O)NCN2c1ccccc1)c1ccc(F)cc1` [Spiperone] [listing 2 of 2 here], the “scaled lipid accumulation score” value is 0.119. Also, the “scaled lipid accumulation score” value under setting [4] was 0.399. Moreover, under setting [3], the “scaled lipid accumulation score” value is at most 0.
For `O=C(CCCN1CCC2(CC1)C(=O)NCN2c1ccccc1)c1ccc(F)cc1` [Spiperone hydrochloride], under setting [3], the “scaled lipid accumulation score” value was 0.74 and 0.784.
On to `O=C(NCCN1CCC2(CC1)C(=O)NCN2c1ccccc1)c1ccc2ccccc2c1`, for which the “scaled lipid accumulation score” value under setting [1] was at most 0.
For `CC(N)c1cccc(Cl)c1Cl` (configuration not stated), under setting [3], the “scaled lipid accumulation score” value is 0.208.
Still for that read-out and setting: as for `O=C(O)c1ccc2[nH]cc(CCCCN3CC=C(c4ccccc4)CC3)c2c1` [Carmoxirole hydrochloride], the figure is 0.073.
Take `CN1C2CC(O)CC1C1OC12` (configuration not stated) [Scopine]: the “scaled lipid accumulation score” value is at most 0 under setting [2] and at most 0 under setting [3].
Turning to `CCCCCCCCCCCCCCCC(=O)OCC(COP(=O)([O-])OCC[N+](C)(C)C)OC(C)=O` (configuration not stated), the “scaled lipid accumulation score” value under setting [1] was 0.014.
Regarding `C=C(C)[C@@H]1[C@H]2OC(=O)[C@@H]1[C@]1(O)C[C@H]3O[C@]34C(=O)O[C@H]2[C@]14C.CC(C)(O)[C@@H]1[C@H]2OC(=O)[C@@H]1[C@]1(O)C[C@H]3O[C@]34C(=O)O[C@H]2[C@]14C` [Picrotin - Picrotoxinin], the “scaled lipid accumulation score” value under setting [3] was at most 0.
As for `c1cncc(C2=NCCC2)c1` [Myosmine], the “scaled lipid accumulation score” value was at most 0.
As to `CC(=O)OCC1=C(C(=O)[O-])N2C(=O)[C@@H](NC(=O)CCC[C@@H](N)C(=O)[O-])[C@H]2SC1.[Zn+2]` [Cephalosporin C zinc salt], under setting [3], the “scaled lipid accumulation score” value is 0.329.
With `COc1cc2c3cc1Oc1c(OC)c(OC)cc4c1[C@@H](Cc1cccc(c1)Oc1ccc(c(O)c1)C[C@@H]3N(C)CC2)N(C)CC4` [Berbamine hydrochloride], under setting [3], the “scaled lipid accumulation score” value is at most 0.
Take `COc1ccc(C[C@H]2NC[C@H](O)[C@H]2OC(C)=O)cc1` [Anisomycin] [listing 1 of 3 here]: the “scaled lipid accumulation score” value under setting [3] was 0.806.
For `COc1ccc(C[C@H]2NC[C@H](O)[C@H]2OC(C)=O)cc1` [Anisomycin] [listing 2 of 3 here], the “scaled lipid accumulation score” value is 1.05 (active).
Turning to `COc1ccc(C[C@@H]2NC[C@@H](O)[C@@H]2OC(C)=O)cc1` [Anisomycin], the “scaled lipid accumulation score” value (library stock concentration: 18.8 mM) is 0.899 (active).
As to `COc1ccc(C[C@H]2NC[C@H](O)[C@H]2OC(C)=O)cc1` [Anisomycin] [listing 3 of 3 here], the “scaled lipid accumulation score” value under setting [3] was 1.39 (active).
In the case of `O[C@@H]1CCCC[C@H]1N1CCC(c2ccccc2)CC1` [L(-)-vesamicol hydrochloride], the “scaled lipid accumulation score” value is at most 0.
As to `CC(C)(C)NCC(O)COc1cccc2[nH]c(C#N)cc12` (configuration not stated) [Cyanopindolol hemifumarate], under setting [3], the “scaled lipid accumulation score” value is 0.049.
For the molecule `CC(C)[C@@H]1NC(=O)[C@H](C)OC(=O)[C@@H](C(C)C)NC(=O)[C@@H](C(C)C)OC(=O)[C@H](C(C)C)NC(=O)[C@H](C)OC(=O)[C@@H](C(C)C)NC(=O)[C@@H](C(C)C)OC(=O)[C@H](C(C)C)NC(=O)[C@H](C)OC(=O)[C@@H](C(C)C)NC(=O)[C@@H](C(C)C)OC1=O` [Valinomycin], the “scaled lipid accumulation score” value (library stock concentration: 4.5 mM) was 0.447.
Take `CC1=NN=C(c2ccc(N)cc2)c2cc3c(cc2C1)OCO3`: the “scaled lipid accumulation score” value under setting [3] is ≤ -0.07 and ≤ -0.006.
Consider `CC[C@H](C)[C@H]1O[C@]2(C=C[C@@H]1C)C[C@@H]1C[C@@H](C/C=C(\C)[C@@H](O[C@H]3C[C@H](OC)[C@@H](O[C@H]4C[C@H](OC)[C@@H](O)[C@H](C)O4)[C@H](C)O3)[C@@H](C)/C=C/C=C3\CO[C@@H]4[C@H](O)C(C)=C[C@@H](C(=O)O1)[C@]34O)O2.CO[C@H]1C[C@H](O[C@H]2[C@H](C)O[C@@H](O[C@@H]3/C(C)=C/C[C@@H]4C[C@@H](C[C@]5(C=C[C@H](C)[C@@H](C(C)C)O5)O4)OC(=O)[C@@H]4C=C(C)[C@@H](O)[C@H]5OC/C(=C\C=C\[C@@H]3C)[C@]54O)C[C@@H]2OC)O[C@@H](C)[C@@H]1O` [Avermectin b1], for which, under setting [3], the “scaled lipid accumulation score” value is at most 0.
For the molecule `CC[C@H](C)[C@H]1O[C@]2(C=C[C@@H]1C)C[C@@H]1C[C@@H](C/C=C(\C)[C@@H](O[C@H]3C[C@H](OC)[C@@H](O[C@H]4C[C@H](OC)[C@@H](O)[C@H](C)O4)[C@H](C)O3)[C@@H](C)/C=C/C=C3\CO[C@@H]4[C@H](O)C(C)=C[C@@H](C(=O)O1)[C@]34O)O2.CO[C@H]1C[C@H](O[C@H]2[C@H](C)O[C@@H](O[C@@H]3/C(C)=C/C[C@@H]4C[C@@H](C[C@]5(C=C[C@H](C)[C@@H](C(C)C)O5)O4)OC(=O)[C@@H]4C=C(C)[C@@H](O)[C@H]5OC/C(=C\C=C\[C@@H]3C)[C@]54O)C[C@@H]2OC)O[C@@H](C)[C@@H]1O` [Abamectin], the “scaled lipid accumulation score” value (library stock concentration: 2.3 mM) was 0.027 and ≤ 0.
Consider `CC[C@H](C)[C@H]1O[C@]2(C=C[C@@H]1C)C[C@@H]1C[C@@H](C/C=C(\C)[C@@H](O[C@H]3C[C@H](OC)[C@@H](O[C@H]4C[C@H](OC)[C@@H](O)[C@H](C)O4)[C@H](C)O3)[C@@H](C)/C=C/C=C3\CO[C@@H]4[C@H](O)C(C)=C[C@@H](C(=O)O1)[C@]34O)O2.CO[C@H]1C[C@H](O[C@H]2[C@H](C)O[C@@H](O[C@@H]3/C(C)=C/C[C@@H]4C[C@@H](C[C@]5(C=C[C@H](C)[C@@H](C(C)C)O5)O4)OC(=O)[C@@H]4C=C(C)[C@@H](O)[C@H]5OC/C(=C\C=C\[C@@H]3C)[C@]54O)C[C@@H]2OC)O[C@@H](C)[C@@H]1O` [Avermectin B1], for which the “scaled lipid accumulation score” value is at most 0.
